FMDV antiviral: antivirals against foot and mouth disease virus | FMDV antiviral cell-based qHTS | Potency, µM (doses to about 57.9 µM), inactives show top-dose activity change, negative = inhibition, most hits filed as inhibitors | 410,000 tested, 1.2% active; calls by dose curve; tested in HEK293T cells; also: read-out not given here; potency is read from the fitted curve at half-maximal effect; nearly all actives have a fitted effect of over 45% in size
Lassa entry inh: blocks Lassa virus binding to or entry into cells. Lassa virus pseudotype entry inhibition, cell reporter. Potency, µM (highest dose often 37.9 µM), inactives show top-dose activity change, negative = inhibition, actives largely listed as inhibitors. 300,000 tested, 1.2% active; calls by dose curve; tested in HEK293 cells; also: potency is read from the fitted curve at half-maximal effect; nearly all actives have a fitted effect of over 50% in size
HCMV inh: inhibitors of human cytomegalovirus | HFF cells, HCMV-luciferase reporter, 72 h; active compounds read low | activity change, negative = inhibition, % at 57.5 µM | 410,000 tested, 4.5% active; in the data active = activity change below about -60%; inconclusive = no clear call, values can overlap the other calls; inactive = above about -39%
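Two-dose cell screen: HFF monolayers treated with compounds and infected with luciferase-expressing HCMV at 1 PFU/cell, 72 h at 37C, then lysed for luciferase measurement.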
MARV entry inh: Marburg virus entry inhibition | Marburg virus pseudotyped entry inhibition, cell reporter | Potency, µM (series often up to 37.8 µM), for the others: top-dose activity change, negative = inhibition, usual class: inhibitors | 300,000 tested, 1.8% active; calls by dose curve; tested in HEK293 cells; also: potency is read from the fitted curve at half-maximal effect
* = called active by the depositor; ? = inconclusive; . = not tested or not shown; [ ] = remark or other dose. Rows were chosen to be rich in hits. Some 6.2% of all compounds tested hit in one or more screens of this group. % is scaled to controls: 0 for no effect and ±100 for the full control effect.

SMILES | FMDV antiviral | Lassa entry inh | HCMV inh | MARV entry inh
CCOc1ccc(CCNC(=O)c2ccc(C)c(S(=O)(=O)N3CCOCC3)c2)cc1OCC | 22µM* | ? | -5 | ?
CC(=O)N1CCN(c2nnnn2-c2ccccc2)CC1 | -9% | -8% | 5 | 0%
O=C(NCc1ccc(Cl)cc1)C(=O)NCC(c1cccs1)S(=O)(=O)c1cccs1 (stereo unspecified) | -18% | ? | 0 | .
COc1ccc(CNC(=O)C(=O)c2cn(CC(=O)N3CCOCC3)c3ccccc23)cc1 | 23% | . | 0 | .
O=C(CCl)NCCCCCCCCCNC(=O)CCl | -22% | ? | -100* | 8.9µM*
Cc1ccc(Cn2c3ccccc3c3cnn(CC(=O)N4CCCCCC4)c(=O)c32)cc1 | -24% | . | 18 | 22%[46.1 µM]
COC(=O)/C=C1/SC(=NC(=O)c2ccc(OC)cc2)NC1=O | -10% | . | -15 | .
Cn1c(CS(=O)Cc2c(Cl)cccc2Cl)nnc1SCc1ccc(Cl)cc1 (stereo unspecified) | -3% | 6% | -12 | -16%
O=C(COc1ccc(Br)cc1CNC1CCCC1)Nc1ccccc1 | -17% | -22%[46.1 µM] | 30 | 1.8µM*
CS(=O)(=O)c1ccc(-c2ccc3c(c2)CC(CNC(=O)C2(N4CCOCC4)CCCCC2)O3)cc1 (stereo unspecified) | -12% | . | . | .
CC(C)COc1ccc(-c2nnc(-c3ccco3)o2)cc1 | -35% | 7.3µM* | 64 | ?
Cc1ccc(N/N=C/c2ccc3c(c2)OCCO3)cc1Cl | 24% | -4% | -29 | ?
CCOc1ccc(Oc2ccccc2NC(=O)CCc2nc3ccccc3c(=O)[nH]2)cc1 | -30% | . | 54 | .
CN1C2CCC1CC(OC(c1ccccc1)c1ccccc1)C2 (stereo unspecified) | ? | . | -32 | 5µM*
COc1cccc(NS(=O)(=O)c2ccc3c(c2)CCN3C(C)=O)c1 | 18% | -23% | -64* | ?
Cc1[nH]nc2c1C(c1ccc(F)cc1)C(C#N)=C(N)O2 (stereo unspecified) | ? | -9% | 54 | -27%
COc1ccccc1CN1CCC(n2cc(C(=O)N3CCCCC3)nn2)CC1 | -11% | . | . | .
COc1ccc(NC(=O)Cn2c(CCC(=O)O)ccc2-c2ccccc2)cc1Cl | -16% | ? | 13 | -3%[46.1 µM]
O=C1OC(c2cc(I)c(O)c(I)c2)(c2cc(I)c(O)c(I)c2)c2ccccc21 | . | . | 3 | .
O=C(CCl)Nc1cccc(S(=O)(=O)N2CCCCCC2)c1 | 25µM* | 7.9µM* | -97* | ?
Brc1ccc(-c2cn3ccccc3n2)cc1 | -55% | 2.8µM* | 68 | ?
Cc1ccc2nc(/C(C#N)=C\c3ccc([N+](=O)[O-])o3)[nH]c2c1 | ? | 3.3µM* | -103* | 18µM*
COc1ccc(-c2noc(C(C)NC(=O)c3ccco3)n2)cc1 (stereo unspecified) | -4% | 24%[46.1 µM] | -24 | 2%[46.1 µM]
Cc1cccc(Oc2nc3ccccn3c(=O)c2/C=C(\C#N)C(=O)NC2CCS(=O)(=O)C2)c1C (stereo unspecified) | ? | ? | -96* | ?
CCOc1ccc(/C=N/n2c(C3CCCCC3)n[nH]c2=S)cc1 | -15% | . | -81* | .
SMILES | FMDV antiviral | Lassa entry inh | HCMV inh | MARV entry inh
c1ccc(-c2cc3c(N4CCN(c5ncccn5)CC4)ncnc3s2)cc1 | ? | -8% | 1 | -8%[14.2 µM]
O=c1[nH]c2ccccc2n1CCCN1CCN(C(c2ccccc2)c2ccccc2)CC1 | . | 18µM* | . | 13µM*
Cc1ccc(S(=O)(=O)N2CCCc3nc(-c4ccc(F)cc4)ccc32)cc1 | . | . | 47 | .
Cc1ccccc1-c1cc2nc(Nc3ccc(F)cc3)n(C)c(=O)c2s1 | 7% | . | 37 | .
CC(C)c1ccc(Nc2cc3c(cn2)ncn3CC2CC2)cc1 | . | . | 5 | .
CC(=O)OC[C@H]1O[C@H](C#Cc2ccc(C)cc2C)C=C[C@H]1OC(C)=O | . | -33%[14.3 µM] | . | -2%[14.2 µM]
CC(=O)c1c(C(C)=O)c(C)n(Cc2ccc(Cl)cc2)c1C | ? | -21% | -71* | ?
O=[N+]([O-])c1ccc(N(CC(O)CN2CCCCC2)S(=O)(=O)c2ccccc2)cc1 (stereo unspecified) | -1% | -3%[46.1 µM] | -64* | -14%[46.1 µM]
Cc1ccc(S(=O)(=O)c2c(N)n(/N=C/c3ccco3)c3nc4ccccc4nc23)cc1C | 7% | -25% | ? | 7.1µM*
COc1ccc(-n2c(CNC(=O)c3c(-c4ccccc4)noc3C)nnc2SC)cc1 | -14% | . | . | .
CCCSCCCNC(=O)c1sc2nc(C)cc(C)c2c1-n1cccc1 | -25% | 16%[46.1 µM] | 14 | ?
CCc1cccc(NS(=O)(=O)c2ccc3c(c2)CC(C)N3C(=O)C2CC2)c1 (stereo unspecified) | 0% | -24%[46.1 µM] | -80* | .
COc1c(S(=O)(=O)N2CCCCC2)ccc2c(S(=O)(=O)N3CCCCC3)cccc12 | 17% | -30% | -85* | -16%
COc1cc(Nc2c3c(nc4ccccc24)CCC3)cc(OC)c1OC | -15% | -21% | -75* | ?
Fc1ccc(-c2cc3nc(-c4ccccc4)cc(N4CCN(CCN5CCOCC5)CC4)n3n2)cc1 | -17% | -13% | -71* | ?
CCc1c(C)sc2c1CCN(Cc1ccccc1)C2c1ccccc1 (stereo unspecified) | -24% | ? | -102* | .
O=C(NCc1ccccc1)c1c(Cl)nc(Cl)c(Cl)c1Cl | -14% | -26% | -84* | ?
Cc1cccc(NC(=O)CSc2nnc(CNC(=O)c3c(F)cccc3Cl)o2)c1C | -3% | -24%[46.1 µM] | -4 | -8%[46.1 µM]
C[C@@H](CN1CCC(Cc2ccccc2)CC1)[C@@H](O)c1ccc(O)cc1 | -21% | ? | 80 | ?
Cc1nc2c(o1)C(=O)c1ccccc1C2=Nc1ccccc1 | 18µM* | 11µM* | -100* | ?
Clc1ccc(CCNC(c2cccc(Cl)c2)c2nnc(-c3ccccc3)o2)cc1 (stereo unspecified) | 16% | -1%[46.1 µM] | 5 | ?
Cc1ccc(CCN2CC(C(=O)NC(C)C)CC2=O)cc1 (stereo unspecified) | -3% | -1%[46.1 µM] | -61* | 28%[46.1 µM]
O=C(NC1CCC1)O[C@H]1CC[C@@]23CCCN2C(=O)CCC[C@H]3[C@H]1Cc1ccccc1 | . | . | -21 | .
CCCCCCCCCCCCCC(=O)O[C@@H]1[C@@H](C)[C@@]2(O)[C@@H](C=C(CO)C[C@@]3(O)C(=O)C(C)=C[C@@H]23)C2C(C)(C)[C@@]21OC(C)=O (stereo partly specified) | . | 6.5µM* | . | 22µM*
COc1ccccc1Nc1nc(N2CCOCC2)nc(N2CCOCC2)n1 | -6% | -9%[46.1 µM] | ? | 4µM*
CCc1ccc(C(=O)c2cn(CC(=O)Nc3cc(OC)ccc3OC)c3nc(C)ccc3c2=O)cc1 | -15% | 13%[46.1 µM] | -8 | .
CC(C)c1c(C(=O)NCc2cccnc2)cnn1-c1nccc(-c2ccccc2F)n1 | -28% | . | . | .
COc1ccccc1CCC(=O)Nc1ccc2c(c1)c(=O)n(C)n2-c1cccs1 | -3% | . | -84* | .
c1ccc(-c2nnnc3ccccc23)cc1 | -1% | -26% | -30 | -34%

Screens from PubChem BioAssay.
